Measurements: PubChem BioAssay AID686978 (National Center for Advancing Translational Sciences (NCATS), 2013)
The whole screen tested about 420,000 compounds, of which about 64,000 (15%) were called active. Roughly 27% stayed inconclusive and do not appear here. Only a sample is shown. Values without a mark were called inactive. Calls come from the whole dose curve; as a rule, active = well fitted inhibition curve with a large enough effect; inconclusive = small, poorly fitted or top-dose-only effect; inactive = flat fitted curve, though single readings scatter.

Test: qHTS for Inhibitors of human tyrosyl-DNA phosphodiesterase 1 (TDP1): qHTS in cells in absence of CPT; note: nearly all actives have a fitted effect of over 55% in size
Conditions: DT40 Tdp1-/- hTDP1 cells, no CPT, ATP luminescence, 48 h; activity change, negative = growth inhibition: at 46.2 µM (top of the series)
Summary of the method: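 Readout: luminescence from CellTiter-Glo after 30 min in the dark at RT. Cells: DT40 Tdp1-/- with stable hTDP1, 400/well. Exposure: compounds alone, ≥48 hr, 37 °C.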
% is set by controls: 0 for no effect and ±100 for the full control effect; potency is the fitted concentration of half-maximal effect.

Row | SMILES | activity change, negative = growth inhibition [%] | Potency
1 | Cc1ccc(NC(=O)Nc2sc3nc4n(c(=O)c3c2C)CCC(C)CC4)c(Cl)c1 (stereo not drawn) |  | 11.6 µM (active)
2 | COC(=O)C1=C(C(=O)OC)C(c2cc([N+](=O)[O-])ccc2O)c2sc(=O)[nH]c2S1 (stereo not drawn) | 3.48 | 
3 | CCCCNC(=O)C1(c2ccc(OC)cc2)CCOCC1 | 5.04 | 
4 | O=C(NCc1ccncc1)C(=O)NCC1OCCN1S(=O)(=O)c1ccc(Br)cc1 (stereo not drawn) | -29.5 | 
5 | CC(=O)OCCOCn1cnn2c(=O)c(Br)c(C)nc12 | 7.7 | 
6 | Cc1ccc(C2=C/C(=C\c3cccnc3)C(=O)O2)cc1 | 1.52 | 
7 | CC(C)(C)C1CCC(NC(=O)c2cnn3c2NC(=C2CC2)C=C3C(F)F)CC1 (stereo not drawn) |  | 7.94 µM (active)
8 | COCCNC(=O)c1ccccc1-c1nc(-c2ccccc2Cl)no1 | -25.9 | 
9 | COC(=O)c1ccc(Sc2ccc(F)cc2)c(N)c1 | -25 | 
10 | COc1ccc(-c2cc3ccc(OCc4nn[nH]n4)cc3oc2=O)cc1 | 6.88 | 
11 | O=C(CN1CCN(Cc2ccccc2)CC1)NC(c1ccccc1)c1ccccc1 |  | 23.1 µM (active)
12 | Clc1cccc[n+]1CCCC[n+]1ccccc1Cl |  | inactive
13 | COC(=O)Cn1cc(C(=O)c2cccs2)c2ccccc21 | -9.78 | 
14 | O=C(Nc1cccnc1)c1ccc(Cl)c([N+](=O)[O-])c1 | -18.2 | 
15 | CC(C)NS(=O)(=O)c1ccc(OCC(=O)Nc2ccc3c(c2)OCCO3)cc1 | -0.099 | 
16 | Cc1ccc(OCc2n[nH]c(=S)n2-c2ccccc2)cc1 | -14.7 | 
17 | Cc1ccc(-c2nnn(CC(=O)N(Cc3ccco3)C(C(=O)NC(C)(C)C)c3ccncc3)n2)o1 (stereo not drawn) | 5.93 | 
18 | COC(=O)[C@H](Cc1ccccc1)NC(=O)Nc1ccc(OC)cc1 | -9.61 | 
19 | COc1ccc(OCc2cccc(C(=O)N3CCCC3)c2)cc1 | -22.2 | 
20 | Cc1ccc(NC(=O)c2cc3ccccc3o2)cc1 | -19.7 | 
21 | Cc1cc(C)c(C#N)c(SCc2ccc3c(c2)OCO3)n1 | -17 | 
22 | O=C(Nc1ccc2nc(SCC(=O)N3CCc4ccccc43)sc2c1)c1ccccc1F | -22 | 
23 | Cc1cc(O)ccc1-c1cnc2ccccc2n1 | -24.8 | 
24 | O=c1c2ccccc2nc(CSc2nnnn2-c2ccccc2)n1-c1ccccc1 | -16.9 | 
25 | O=c1[nH]c(CCl)nc2cc(-c3ccc(Cl)cc3)sc12 |  | 2.31 µM (active)
26 | CCC(CC)C(=O)N1CCN(c2cccc(C)c2C)CC1 |  | 11.6 µM (active)

Row | SMILES | activity change, negative = growth inhibition [%] | Potency
27 | Cc1cc(C)cc(NC(=O)NCc2ccccn2)c1 | 19.2 | 
28 | O=c1[nH]snc1-c1c(Cl)cccc1Cl | 2.16 | 
29 | COc1ccc2oc(=O)c(-c3cn4c(n3)sc3cc(OC)ccc34)cc2c1 | -13.4 | 
30 | CCc1ccc(Nc2n[n+](-c3ccccc3)c(-c3cccc(Cl)c3Cl)s2)cc1 |  | 16.4 µM (active)
31 | CN(Cc1cn(Cc2ccc(C(F)(F)F)cc2)nn1)C1CN(Cc2cn(Cc3ccc(C(F)(F)F)cc3)nn2)S(=O)(=O)C1 (stereo not drawn) |  | 4.61 µM (active)
32 | CCOC(=O)c1nc(N)sc1C(=O)OCC | -2.51 | 
33 | O=C(NCc1ccccc1)C(c1ccc(F)cc1)N1CCN(C(=O)C2CCCO2)CC1 (stereo not drawn) | -3.25 | 
34 | CCC(C)NC(=O)c1cc(Cl)ccc1OC (stereo not drawn) | -12.7 | 
35 | COCCCn1cc(CN2CC(N(C)C)CS2(=O)=O)nn1 (stereo not drawn) | -7.87 | 
36 | Cc1c(C)n(Cc2ccc(Cl)cc2)c2ccc(C(=O)NCCCN3CCOCC3)cc12 |  | 18.4 µM (active)
37 | O=C(Cn1ccc([N+](=O)[O-])n1)NCc1cccs1 | -15 | 
38 | CCNC(=S)N(CCN(CC)CC)Cc1cc2cc3c(cc2[nH]c1=O)OCCO3 | -29.6 | 
39 | CC(=O)OCC(=O)C1(O)CCC2C3CC(C)C4=CC(=O)CCC4(C)C3C(O)CC21C (stereo not drawn) | -17.1 | 
40 | O=C(NCc1cccnc1)c1ccccc1NC(=O)c1c(F)cccc1F | 8.82 | 
41 | NNC(=O)c1cnn(-c2ccccc2)c1C(F)(F)F | 13.2 | 
42 | Cc1ccc(C)c(NC(=O)CCC(=O)NNC(=O)c2cccs2)c1 | -1.86 | 
43 | O=C(O)c1ccc(COCC(F)(F)F)cc1 | -5.35 | 
44 | COc1ccc(OCC(=O)NCCc2ccc(S(N)(=O)=O)cc2)cc1 | 0.22 | 
45 | CCN1C[C@@H]2[C@@H]3C(=O)N(Cc4ccccc4)C(=O)[C@@H]3[C@](Cc3ccccc3)(C(=O)OC)N2C1=NC1CCCCC1 |  | 16.4 µM (active)
46 | CC1(C)C=Cc2c(ccc(C(=O)/C=C/c3ccccc3)c2O)O1 |  | 8.91 µM (active)
47 | O=C(CCNC(=O)c1ccc([N+](=O)[O-])cc1)NC1CCCCC1 | -20.3 | 
48 | C#CCNC(=O)C[C@@H]1C[C@@]2(C(=O)OCC)CCCC=C2N(Cc2ccco2)C1=O | -22 | 
49 | COc1ccc(-c2ccc(CCC(=O)O)n2-c2ccc(O)cc2)cc1 | -9.04 | 
50 | CC/C(=C(/c1ccccc1)c1ccc(OCC[N+](C)(C)C)cc1)c1ccccc1 |  | 23.1 µM (active)
51 | C/C=C/C1=C(C(=O)O)N2C(=O)[C@@H](NC(=O)[C@H](N)c3ccc(O)cc3)[C@H]2SC1 | -2.02 | 
52 | Cc1ccccc1C(=O)Nc1ccccc1NC(=O)c1ccccc1C | -28.3 | 

Row | SMILES | activity change, negative = growth inhibition [%] | Potency
53 | CN1CCN(C(=O)C2C3C=CC(C3)C2C(=O)O)CC1 (stereo not drawn) | -1.9 | 
54 | Cc1ccc(NS(=O)(=O)c2ccc3c(c2)NC(=O)CO3)cc1 | -24 | 
55 | CCc1nc2ccc(C(=O)NC3CCN(Cc4ccccc4)CC3)cn2c1N(C)CCN1CCOCC1 | -24.4 | 
56 | CC(C)NC(=O)C(=O)N/N=C/c1ccco1 | 10.1 | 
57 | CC1=C(C(=O)OCc2ccccc2)C(c2ccc(C(F)(F)F)cc2)NC(=O)N1CCCCCC(=O)O (stereo not drawn) | -0.318 | 
58 | CN(C)S(=O)(=O)c1cccc(NC(=O)COC(=O)c2cc(=O)[nH]c(=O)[nH]2)c1 | -3.13 | 
59 | CCN(CC)S(=O)(=O)c1ccc(OC(C)C)c(N)c1 | -17.6 | 
60 | FC(F)(F)c1ccc2nnc(-c3c(Cl)cccc3Cl)n2c1 | -12.2 | 
61 | CCCC(C)NC(=O)C1CCN(C(=O)C2CC(=O)N(c3ccc(C)cc3)C2)CC1 (stereo not drawn) | -16.9 | 
62 | CC(=O)Cn1ncc(N2CCOCC2)c(Br)c1=O | 2.02 | 
63 | COc1ccc(OC)c(NC(=O)CSc2nc3cccnc3n2C)c1 |  | 16.4 µM (active)
64 | COCCCNc1nc2ccccc2nc1NS(=O)(=O)c1ccc(F)cc1 | -1.47 | 
65 | COc1ccc(C(=O)Oc2cc(/C=N/NS(=O)(=O)c3ccc(C)cc3)ccc2OC)cc1 | -6.69 | 
66 | CC(C)c1ccc(NC(=S)NNc2ccc(Cl)c(C(=O)O)c2)cc1 | 10.6 | 
67 | CCOC(=O)c1c(-c2cccc(C)c2)csc1NC(=O)c1c(-c2ccccc2)noc1C |  | 23.1 µM (active)
68 | CCc1cccc(CC)c1NC(=O)COc1ccccc1C(=O)c1cc(C#N)c(=O)n(C2CCCCC2)c1 |  | 16.4 µM (active)
69 | COC(=O)C1=C(C)N(C)C(=S)NC1c1cc(OC)ccc1OC (stereo not drawn) | -6.15 | 
70 | CC(=O)c1nc2ccccc2n1Cc1ccccc1 | -0.649 | 
71 | Cc1ccc(S(=O)(=O)NC(=O)N2CCCN(Cc3ccc(F)cc3)CC2)cc1 | -3.06 | 
72 | O=c1c2c3c(sc2n(CCN2CCCC2)c(=O)n1Cc1ccccc1)CCCCC3 |  | 11.6 µM (active)
73 | COc1ccc(S(=O)(=O)Nc2cc(C)on2)cc1NC(C)=O | 9.18 | 
74 | O=S(=O)(c1cccc(-c2nnc(SC(F)F)n2-c2ccccc2)c1)N1CCCCC1 |  | 16.4 µM (active)
75 | COC(=O)c1c(-c2cccs2)csc1NC(=O)CSc1ncnc2sc(C)c(C)c12 |  | 20.6 µM (active)
76 | O=C(COC(=O)c1cc[n+]([O-])cc1)Nc1ccc(Cl)c(C(F)(F)F)c1 | -20.8 | 
77 | Cc1ccc(CN2CCN(/N=C/c3ccco3)CC2)c(C)c1 | -18.1 | 
78 | CCOC1CS(=O)(=O)CC1OCC (stereo not drawn) | 2.48 | 

Row | SMILES | activity change, negative = growth inhibition [%] | Potency
79 | CCOc1ccc(C(=O)N2CCN(CCc3ccccn3)CC2)cc1 | -26.6 | 
80 | COc1ccc(CNC(=O)c2cc3c(=O)[nH]c4ccc(C)cc4c3s2)c(OC)c1 |  | 20.6 µM (active)
81 | CN1CCN(/N=C/c2ccc(C#N)cc2)CC1 | -20.6 | 
82 | O=C(c1ccc(C(F)(F)F)cc1)N1CCC(c2nc(-c3ccc(S(=O)(=O)N4CCCC4)cc3)no2)CC1 |  | 18.4 µM (active)
83 | CCOc1ccc(S(=O)(=O)NCCC(=O)NNC(=O)c2ccc(F)cc2)cc1 | -2.59 | 
84 | CC(C)c1ccc(N2CC(C(=O)Nc3nccs3)CC2=O)cc1 (stereo not drawn) | -19 | 
85 | Cc1nc(SCC(=O)N2CCc3ccccc3C2)c2c(C)c(C)sc2n1 |  | 16.4 µM (active)
86 | COc1ccc(N2C(=O)CC(Nc3ccc(F)cc3)C2=O)c([N+](=O)[O-])c1 (stereo not drawn) | -3.43 | 
87 | CC1(C(=O)NS(=O)(=O)c2ccccc2Cl)CCN1C(=O)c1cccc(F)c1 (stereo not drawn) | -10.8 | 
88 | CN(CC(=O)Nc1cccc2c1CCCC2)S(=O)(=O)c1ccc(Cl)cc1 | -24.1 | 
89 | N#Cc1ccc(S(=O)(=O)NCC(=O)OCC(=O)NCCc2ccccc2)cc1 | 19.7 | 
90 | COc1ccc(NC(=O)Cn2nnc(C(=O)NCCc3ccc(OC)c(OC)c3)c2N)cc1 | 0.857 | 
91 | CCOc1cc(/C=N/O)ccc1OCc1ccccc1F | -23.7 | 
92 | CC1=C(C(N)=O)C(c2sccc2C)n2nnnc2N1 (stereo not drawn) | -5.04 | 
93 | Cn1c(SCC(=O)N2CCCc3ccccc32)nc2ccccc2c1=O |  | 9.2 µM (active)
94 | COc1cccc(/C=C2\C=C(c3ccc(C)cc3)OC2=O)c1OC(C)=O | -5.6 | 
95 | Cc1ccc(/C=N/NC(=O)Cn2ccc(C(F)(F)F)n2)o1 | -0.299 | 
96 | COc1ccc(N(C(=O)c2cccnc2)S(=O)(=O)c2ccc(OC)c(OC)c2)cc1 | -21 | 
97 | COC(=O)c1sc(NC(=O)c2csc3c2CCCC3)nc1C |  | 23.1 µM (active)
98 | CCc1nnc(NC(=O)c2ccco2)s1 | 5.95 | 
99 | NS(=O)(=O)c1ccc(NC(=O)COC(=O)c2cc3ccccc3oc2=O)cc1 | 3.57 | 
100 | Cc1cccc(Oc2c([N+](=O)[O-])c(=O)n(C)c3ccccc23)c1 | -20.7 | 
101 | COc1ccc(NC(=O)CN(C)C(=O)Cc2coc3cc(C)c(C)cc23)cc1 | 1.68 | 
102 | CCCCCn1c(=O)[nH]c2cc(C(=O)Nc3cc(C)cc(C)c3)ccc2c1=O |  | 4.61 µM (active)
103 | O=C(NCc1ccco1)c1cccc(-c2ccc3nncn3c2)c1 | -12.4 | 
